Structures are written as SMILES. Results filed as inconclusive are left out. Values without a mark were called inactive. Activity calls are given as the source filed them. The call rests on the fitted dose curve; in most records, active means well fitted inhibition curve with a large enough effect; inconclusive means small, poorly fitted or top-dose-only effect, or effect the other way; inactive means flat fitted curve, though single readings scatter.
On the % scale 0 is the no-effect control and ±100 the full control effect; potency means the concentration at half of the fitted maximal effect.

Chain of Ubiquitin carboxyl-terminal hydrolase 2 (Homo sapiens) (O75604 whole entry, looked up): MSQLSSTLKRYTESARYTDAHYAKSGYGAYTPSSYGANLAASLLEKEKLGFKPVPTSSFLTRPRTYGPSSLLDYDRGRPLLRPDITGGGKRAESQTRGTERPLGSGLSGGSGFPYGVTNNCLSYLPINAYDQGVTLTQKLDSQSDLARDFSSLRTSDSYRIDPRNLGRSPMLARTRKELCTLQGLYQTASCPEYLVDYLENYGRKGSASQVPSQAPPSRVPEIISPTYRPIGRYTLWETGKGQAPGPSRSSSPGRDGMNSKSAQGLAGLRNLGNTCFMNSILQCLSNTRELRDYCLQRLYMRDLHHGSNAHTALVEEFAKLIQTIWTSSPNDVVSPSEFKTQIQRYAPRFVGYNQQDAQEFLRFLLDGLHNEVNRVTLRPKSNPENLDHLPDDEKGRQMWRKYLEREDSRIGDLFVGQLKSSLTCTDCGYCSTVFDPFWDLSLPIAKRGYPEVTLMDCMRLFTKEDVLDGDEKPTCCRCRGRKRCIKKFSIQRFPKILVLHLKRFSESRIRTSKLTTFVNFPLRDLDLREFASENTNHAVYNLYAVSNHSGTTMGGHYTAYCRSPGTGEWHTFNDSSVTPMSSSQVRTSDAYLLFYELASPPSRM

This test concerns the target Ubiquitin carboxyl-terminal hydrolase 2 (Homo sapiens) (UniProt O75604). Description: Ub-rhodamine 110 based assay for inhibitors Ubiquitin-specific Protease USP2a. Further: nearly all actives have a fitted effect of over 50% in size. The note with it: USP2a Ub-rhodamine110 cleavage, fluorescence; series mostly up to 38.3 µM; activity change, negative = inhibition: at the top concentration. Summed up:
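5 nM USP2a preincubated with compounds for 30 min at RT in 20 mM Tris-HCl pH 8.0, 2 mM CaCl2, 2 mM beta-mercaptoethanol, 0.05% CHAPS. Cleavage of 150 nM Ub-rhodamine 110 read kinetically (Ex 485/Em 531) for 7 min.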
As to `O=C(N/N=C/c1cc(Cl)c(O)c(Cl)c1)c1cc2c(ccc3ccccc32)o1`, the Potency was 11.2 µM (active). In the case of `CN(C)c1cccc(C(=O)NNC(=O)C23CC4CC(CC(C4)C2)C3)c1`, the “activity change, negative = inhibition” value was 0.556%.

As for `CCn1c(=O)c(C(=O)Nc2ccccc2S(N)(=O)=O)c(O)c2ccccc21`, the Potency is 5.62 µM (active). As for `CNC(=O)NC(=O)CSc1ccc(NC(C)=O)cc1`, the “activity change, negative = inhibition” value is -6.69%. As for `O=C(NCCc1ccccc1)c1ccc2nc(-c3ccco3)c(-c3ccco3)nc2c1`, the Potency is 5.01 µM (active). Take `CCn1c(COc2ccc(C)cc2)nnc1SCC(=O)Nc1ccc2c(c1)OCCO2`: the “activity change, negative = inhibition” value was -6.14%. As to `COc1ccc(/C=C2\SC(=O)N(CCC(=O)Nc3ccc(S(=O)(=O)Nc4nccs4)cc3)C2=O)cc1`, the Potency is 10 µM (active). With `Cc1cc(NC(=O)CN2C(=O)NC3(CCCCC3C)C2=O)no1` (centres undefined), the “activity change, negative = inhibition” value is 4.44%. For the compound `CCOC(=O)Nc1ccc(S(=O)(=O)Nc2cc(C)nc(C)n2)cc1`, the “activity change, negative = inhibition” value is 1.26%. Same read-out and setting: next, `COc1ccc2[nH]c(=O)c(CN(C)C(=O)C3CCCCC3)cc2c1`: -4.5%. For `COc1ccc(CCn2c(O)cc3nn(-c4nc5ccccc5s4)c(=O)c-3c2C)cc1`, the Potency is 5.62 µM (active). For the compound `COc1ccc(NC(=O)C2CC(=O)OC2c2ccccc2)cc1` (centres undefined), the “activity change, negative = inhibition” value is -14.6%.

`Cc1ccc(S(=O)(=O)Nc2cc(C)c(O)c(S(=O)(=O)c3ccc(C)cc3)c2)cc1`: the “activity change, negative = inhibition” value is -10.6%. Same read-out and setting: as for `Cc1cccn2c(=O)c3cc(C(=O)NCCN4CCOCC4)c(=N)n(CCN4CCOCC4)c3nc12`, the figure is -12.3%. Take `CCN(CC)S(=O)(=O)c1ccc(-c2nnc(SCC(=O)Nc3ccc4c(c3)OCO4)o2)cc1`: the Potency is 10 µM (active).

With `Cc1ccc(/C=C/S(=O)(=O)N2CCC(C(=O)O)CC2)cc1`, the “activity change, negative = inhibition” value is 1.06%. On to `O=S(=O)(c1cc(Cl)ccc1Cl)N1CCNCC1`, for which the “activity change, negative = inhibition” value was -6.69%. On the same count and under the same terms, as for `COCCn1c(CN(Cc2ccccc2)Cc2ccccc2)nc2c1c(=O)n(C)c(=O)n2C`, the figure is -16.8%; as for `CCOC(=O)N1CCN(CC(=O)n2c(C)c(C)c3ccccc32)CC1`, -10.6%. As for `O=C(C[n+]1ccc(C(=O)N/N=C/c2ccc(OCc3ccccc3)cc2)cc1)c1ccccc1`, the Potency was 8.91 µM (active). `COc1cc(C(=O)OC2CCCCC2=O)cc(OC)c1C` (centres undefined): the Potency is 11.2 µM (active).

For the compound `O=S(=O)(c1ccccc1)N(CC1CO1)c1cc(Cl)ccc1Cl` (centres undefined), the “activity change, negative = inhibition” value is 1.25%. Consider `N#CCC(=O)Nc1ccc(C(=O)OCC(=O)NCc2ccc3c(c2)OCO3)cc1`, for which the Potency is 10 µM (active). Take `CCOc1ccc(NC(=O)c2cccc(-n3cnnn3)c2)cc1`: the “activity change, negative = inhibition” value is 1.58%.

Take `COC(=O)c1[nH]c(=O)c2ccccc2c1OCc1ccccc1`: the “activity change, negative = inhibition” value is 5.2%.

For `C=CCSC1=N/C(=C\C=C\c2ccco2)C(=O)S1`, the Potency is 10 µM (active). For the compound `C#CCOCCOCCOCCNc1nc(N2CCN(C(=O)CCCCCCCCCCNC(=O)[C@@H](CCC(=O)O)n3cc(CCCCCN)nn3)CC2)nc(N2CCN(C(=O)CCCCCCCCCCNC(=O)[C@H]([C@@H](C)CC)n3cc(CCCCCN)nn3)CC2)n1`, the “activity change, negative = inhibition” value is -29.6%. As to `O=C(O)C1Nc2c(O)cc(Cl)c([N+](=O)[O-])c2C2C=CCC12` (centres undefined), the Potency was 3.98 µM (active). Still for that read-out and setting: next, `O=C(COC(=O)c1ccc(NS(=O)(=O)c2cccs2)cc1)Nc1nc2c(F)c(F)c(F)cc2s1`: 3.55 µM (active). `CCCCOC1(c2ccccc2)NC(=S)NN=C1c1ccccc1` (centres undefined): the “activity change, negative = inhibition” value is -3.04%. Same read-out and setting: next, `Cc1ccc(C=Nc2ccccc2C(N)=O)cc1`: 3.53%; `C/C(Cn1nnc2ccccc21)=N\OC(=O)c1ccccc1C`: -3.84%. Regarding `CCOC(=O)COc1ccccc1/C=N/O`, the “activity change, negative = inhibition” value is -0.957%. Same read-out and setting: next, `CCCNC(=O)CS(=O)Cc1nc(-c2ccccc2C)oc1C` (centres undefined): -6.47%; `COc1ccc(N(C(=O)C(C)C)S(=O)(=O)c2ccc(Cl)cc2)cc1`: -17.7%. `NC(=O)CC(NC(=O)Cc1ccc(Br)cc1)c1ccc(N2CCC(Cc3ccccc3)CC2)c([N+](=O)[O-])c1` (centres undefined): the “activity change, negative = inhibition” value is -3.24%. On to `C[C@@H]1CN([C@H](C)CO)C(=O)Cc2cc(NS(=O)(=O)c3ccc(Cl)cc3)ccc2O[C@H]1CN(C)Cc1ccc(C(F)(F)F)cc1`, for which the Potency was 10 µM (active). With `O=C(Nc1cnn(Cc2ccccc2)c1)c1nc2ncccn2n1`, the “activity change, negative = inhibition” value was -2.39%.

On to `CC(C)C(C(=O)O)N1C(=O)/C(=C/C=C/c2ccco2)SC1=S` (centres undefined), for which the Potency was 5.01 µM (active).

Values taken from PubChem BioAssay AID493170 (National Center for Advancing Translational Sciences (NCATS), 2011).
